Reference: PubChem BioAssay (Tox21)
“And” between values parts separate entries of the source, which are not always exact repeats. Identical values can stand only once. Records with an inconclusive call do not appear. Where a call stands in place of a potency, no number is given. A structure can be active in one record and inactive in another. The source made the active and inactive calls. The call rests on the fitted dose curve; in most records, active means well fitted activation curve with a large enough effect in the repeat runs; inconclusive means weak or mixed curves; inactive means flat fitted curve, though single readings scatter.

Assay: A CellTox Green Cytotoxicity Assay to monitor cytotoxicity in HepG2 cells - 8 hour (AID 1224890); further: nearly all actives have a fitted effect of over 45% in size
Conditions: CellTox Green fluorescence; series mostly up to 76.8 µM
Description: National Center for Advancing Translational Sciences [NCATS]
NIH Chemical Genomics Center [NCGC]
U.S. Environmental Protection Agency [EPA]
National Institutes of Environmental Health Sciences [NIEHS]
National Toxicology Program [NTP]
Cell-based models are critical for drug discovery. Determining the natural cytotoxic effects resulting from test compounds is an essential research activity. A CellTox Green Cytotoxicity Assay to monitor cytotoxicity in real time of continues cell culture during 40 hours of the compound treatment was used to screen Tox21 10K library compounds in HepG2 cells. CellTox Green Cytotoxicity Assay is a nonlytic, homogeneous, biofluorescent method to measure cytotoxicity in cell culture after experimental manipulation. The assay system uses a proprietary asymmetric cyanine dye that is excluded from viable cells but preferentially stains the dead cell's DNA. […] Viable cells produce no appreciable increases in fluorescence. Therefore, the fluorescence signal produced by the binding interaction with dead cell DNA is proportional to cytotoxicity.
The mixture of HepG2 cell suspension and reagents were dispensed at 600cells/6 ul/well in 1536-well tissue culture treated black solid bottom plates using a Multidrop dispenser. After the assay plates were incubated at a 37 C/5% CO2 incubator for 5 hours, 23 nL of compounds dissolved in DMSO, positive and negative controls was transferred to the assay plate by a pintool work station. The plates were incubated at 37 C for 40 hours. The fluorescence intensity were measured at 0h, 8h, 16h, 24h, 32h and 40h time points using ViewLux plate reader during compound treatment.
Potency means the concentration at half of the fitted maximal effect.

Row | Compound | Potency
1 | NC=O | inactive
2 | CCC(C)CO (stereo not given) | inactive and 49 µM (active)
3 | O=Cc1ccccc1O | inactive
4 | CC(C)Oc1ccc2c(=O)c(-c3ccccc3)coc2c1 | inactive
5 | Cc1ccc2c(n1)Oc1ccc(C(C)C(=O)OCC(=O)N(C)C)cc1C2 (stereo not given) | inactive
6 | Nc1ccc(S(=O)(=O)Nc2cnc3ccccc3n2)cc1 | inactive
7 | c1ccc(Nc2ccccc2)cc1 | inactive
8 | O=C(O)c1ccccc1Nc1cccc(C(F)(F)F)c1 | inactive
9 | CCCCOCCOCCO | inactive
10 | CC(C)(C)NC(=O)[C@H]1CC[C@H]2[C@@H]3CC[C@H]4NC(=O)C=C[C@]4(C)[C@H]3CC[C@]12C | inactive
11 | CC(C)=CCCC(C)CCO (stereo not given) | inactive
12 | c1ccc2cc(Nc3ccc(Nc4ccc5ccccc5c4)cc3)ccc2c1 | inactive
13 | CCC(C)c1ccccc1O (stereo not given) | inactive
14 | O=[N+]([O-])c1ccc2c(c1)Cc1ccccc1-2 | inactive
15 | CCC(C)OC(=O)c1ccc(O)cc1 (stereo not given) | inactive
16 | OC(CCl)CCl | inactive
17 | COc1ccc(OC)c(C(O)CNC(=O)CN)c1 (stereo not given) | inactive
18 | c1ccc2c(c1)Oc1ccccc1S2 | inactive
19 | COC(=O)c1ccccc1 | inactive
20 | CCCc1c(OCCCCc2nn[nH]n2)ccc(C(C)=O)c1O | inactive

Row | Compound | Potency
21 | OC1CCCCCCCCCCC1 | 43.6 µM (active)
22 | CCCCC(CC)COP(=O)(OCC(CC)CCCC)OCC(CC)CCCC (stereo not given) | inactive
23 | c1ccncc1 | inactive
24 | Nc1ncn([C@@H]2O[C@H](CO)[C@@H](O)[C@H]2O)c(=O)n1 | inactive
25 | Cc1cccc(N(C)C(=S)Oc2ccc3ccccc3c2)c1 | inactive
26 | CN(C)C(=N)N=C(N)N | inactive
27 | O=P(O)(O)O | inactive
28 | O=S(=O)(O)c1ccc(O)cc1 | inactive
29 | O=C(c1ccccc1)c1ccc(O)cc1O | inactive
30 | Nc1ncnc2nc[nH]c12 | inactive
31 | CC(=O)CC/C=C(\C)CCC=C(C)C | inactive
32 | Brc1cc(Oc2cc(Br)c(Br)c(Br)c2Br)c(Br)c(Br)c1Br | inactive
33 | C[Si](C)(C)O[Si](C)(C)C | inactive
34 | c1cc(-c2ccncc2)ccn1 | inactive
35 | CC1=CC2C3CC(C=C3C)C2C1 (stereo not given) | inactive and 38.9 µM (active)
36 | CC(=O)Oc1ccccc1C(=O)Nc1ncc([N+](=O)[O-])s1 | inactive
37 | Cc1cccc(C(=O)O)c1 | inactive
38 | O=C=Nc1ccc(Cc2ccc(N=C=O)cc2)cc1 | inactive
39 | Nc1ccc(Cl)cc1Cl | inactive
40 | Clc1nc(Cl)c(Cl)c(Cl)c1Cl | inactive
